Screens as filed in PubChem BioAssay.
Spn PMK inh: inhibitors of Streptococcus pneumoniae phosphomevalonate kinase | inhibition, % at 10 µM | AID 539 | 65,000 compounds, 0.49% hits | purified PMK, PK/LDH-coupled NADH absorbance 340 nm;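 active = top-ranked compounds by inhibition in the single 10 µM screen, taking a fixed number of the strongest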;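 also: 0% = full reaction with DMSO carrier and 100% = background rate without enzyme reaction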
Autofluor 339: intrinsic fluorescence of library compounds, ex339/em460 – biochemical, MLSMR library, data from DPM-DC assay, artefact control, profiling panel; 65,000 compounds, 5.5% hits; fluorescence fold increase at 10 µM; compound autofluorescence, ex339/em460 nm, NADH buffer; hits give high values; 1 = no-compound wells, NADH background;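 active = at 10 µM, mean starting fluorescence two-fold or more over control wells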;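 also: signal is the first read of a kinetic run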
NADH enzymes: inhibitors of enzymes used to reach an NAD/NADH endpoint | coupled PK/LDH NADH assays, four targets | AID 774 | 65,000 compounds, 0.02% hits | IC50, µM (highest dose often 10 µM), for the others: at the top dose inhibition;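 active = single-dose screening hits from any of four coupled enzyme assays that gave an IC50 when retested across doses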;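 also: the DPM-DC format reads NADH fluorescence rather than 340 nm absorbance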
Spn DPM-DC inh: blocks S. pneumoniae diphosphomevalonate decarboxylase. purified DPM-DC, PK/LDH coupled NADH fluorescence. AID 556. 65,000 compounds, 0.49% hits. calls only at 10 µM;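 active = the 320 compounds with the highest percent inhibition in the single-dose primary screen, excluding strongly autofluorescent ones, cut at about 32% in these data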;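 also: kinetic rate of NADH fluorescence loss reporting ADP formed by the decarboxylase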
A340 absorber: compound absorbs light at 340 nm; fold change at 10 µM; 65,000 tested, under 10 active; compound absorbance at 340 nm, fold over control;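 active = at 10 µM dose, initial 340 nm absorbance at least 2 fold that of control wells; inactive = change under 2 fold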;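 also: initial absorbance extrapolated from kinetic A340 decline of NADH oxidation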
Spn MK inh: inhibitors of Streptococcus pneumoniae mevalonate kinase. purified MK, PK/LDH-coupled NADH absorbance 340 nm. inhibition, % at 10 µM. 65,000 compounds, 0.48% hits. AID 555;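 active = ranked among the strongest by inhibition in the single 10 µM screen, a fixed top-ranked set picked for dose follow-up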
* hit, by the source's call; i = inactive; nt = no result shown; + = active, no number. The list is not random: actives were taken first. Their share in the collection is about 6.5%.

SMILES	Spn PMK inh	Autofluor 339	NADH enzymes	Spn DPM-DC inh	A340 absorber	Spn MK inh
CC(=O)NCCc1cc2ccc(C)c(C)c2[nH]c1=O	4	1.3	2%	i	1.1	0
Cc1ccc(-c2noc(CCC(=O)NCCN3CCc4ccccc4C3)n2)cc1	25*	1.1	8%	i	1	0
CC(C)CCNc1nc2c(cc1C#N)COC(C)(C)C2	0	2.2*	3%	nt	1	5
CCOCCCn1cnc2c(c1=O)c1nc3ccccc3nc1n2-c1ccc(C)cc1	12	1.2	9%	i	1.1	14
Cc1nc(Nc2ncc3c(n2)CCCC3=O)nc2ccccc12	0	1.1	2%	i	1.1	6
COc1ccc2c(c1)c1ncn(Cc3ccco3)c(=O)c1n2C	9	3.7*	8%	nt	1	7
CCn1c(SCC(=O)Nc2ccc(Cl)cc2)nnc1C1CC1	58*	1	9%	i	0.99	4
CC1(C)Cc2ccccc2-c2nc(NCCO)n(-c3ccccc3)c(=O)c21	5	2.2*	6%	nt	1.1	7
Cn1cnc2c(sc3nc(N4CCOCC4)c4c(c32)CC(C)(C)OC4)c1=O	10	2	11%	nt	1.1	11
CCCS(=O)(=O)N1CCN(C(=O)c2cccc(OC)c2)CC1	0	1.1	2%	i	1	7
COc1cccc(Cn2c(=S)[nH]c3ccc(N4CCOCC4)cc3c2=O)c1	16	3.7*	21%	+	1.1	7
CC(=O)Nc1ccc(-c2nc3c(C)cccc3[nH]2)cc1	8	2.1*	10%	i	1.1	4
CCN1CCCC1CNc1ncnc2c1[nH]c1ccc(Cl)cc12 (centres undefined)	12	1.8	10%	i	1.1	10
Cn1cccc1C(C(=O)NC1CCCCC1)N(C(=O)Cc1cccs1)c1ccc2c(c1)OCCO2 (centres undefined)	14	1.1	6%	i	1	4
Cc1cc(N2CCOCC2)nc2ccc(NC(=O)CCC(=O)N3CCCC(C)C3)cc12 (centres undefined)	6	4.8*	7%	nt	1.1	7
COc1ccc(N2CCN(C(=O)CC3NC4CCCCC4NC3=O)CC2)cc1 (centres undefined)	3	1.1	4%	i	1	8
CCOC(=O)N1CCN(C(=O)Nc2ccc3nc(-c4ccccn4)c(-c4ccccn4)nc3c2)CC1	0	2.2*	3%	nt	1.1	5
CCOC(=O)c1nn(-c2ccc3c(c2)CCN3C(C)=O)cc1O	0	2.2*	3%	nt	1.1	6
N#Cc1nc(-c2ccc(OCc3ccc(Cl)cc3)cc2)oc1NCCCn1ccnc1	4	1.6	2%	i	1.1	1
COc1ccc(-c2nc3nc(C)cc(C)n3n2)cc1	5	3.7*	5%	nt	1	5
CC1(C)C(C=C(Cl)Cl)C1C(=O)N1CCN(c2ccccc2)CC1 (centres undefined)	0	1.2	14%	+	1.1	9
O=C(Nc1ccc(OC(F)(F)F)cc1)c1cnc2n(c1=O)CCS2	6	1.1	4%	i	0.96	5
CCOc1cc2nc(-c3ccc(OC)c(OC)c3)nc(N3CCOCC3)c2cc1OC	6	1.5	15%	i	1.1	10
C=CCn1c(=O)c2ccccc2n2c(SCc3c(C(=O)OCC)oc4ccccc34)nnc12	11	1	4%	i	1	0
COc1ccc2nc(NC(=O)c3ccc(-n4nc(C)cc4C)cc3)sc2c1	18	5.1*	11%	nt	1	4
SMILES	Spn PMK inh	Autofluor 339	NADH enzymes	Spn DPM-DC inh	A340 absorber	Spn MK inh
Cc1ccnc(NC(=O)CCC(=O)N(CC(=O)NC2CCCCC2)Cc2ccc3c(c2)OCO3)c1	9	1.1	5%	i	0.99	4
CCOC(=O)c1cccc(NC(=O)CSc2nnc(C3CCCCC3)n2CC)c1	16	1	8%	i	1.1	7
CCn1c(SCC(=O)Nc2cccc(C(C)=O)c2)nnc1C(C)C	16	1.2	35%	+	1	0
Cc1cc(-c2ccccc2)nc(=O)[nH]1	9	1.1	5%	i	1	5
O=C(NCc1ccccc1)C1CCN(S(=O)(=O)c2cccc3cccnc23)CC1	2	1	3%	i	0.98	3
Cc1ccc2nc3c(cc(C(=O)NCC4CCCO4)c(=N)n3CCCOC(C)C)c(=O)n2c1 (centres undefined)	10	3.7*	15%	nt	1.1	19
